# Measurements reported in PubChem BioAssay (EPA / NIEHS).
# Results filed as inconclusive are left out. Active and inactive are the calls of the source. How the source made its calls, unless noted: active means hit-call score of the fitted dose curve at least 0.9, where 1 is the maximum; inactive means score below 0.9.
# Columns and labels:
# [1] = target: human Thyroid Receptor alpha (THRa1), THRA (gene 7067) (UniProt P10827); experiment: ATG_THRa1_TRANS: Attagene TRANS-FACTORIAL HepG2 Assay for human Thyroid Receptor alpha (THRa1) (AID 2283014; active means hit-call score of the fitted dose curve at least 0.9, where 1 is the maximum)
# Procedure, shortened: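 HepG2 cells transiently transfected with multiplexed GAL4-UAS reporter units for exogenous chimeric THRa1-Gal4; reporter mRNA measured 24 h after dosing by RT-PCR, 6-FAM labelling, HpaI digestion and capillary electrophoresis. Gain-of-signal fitted versus DMSO baseline.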
# [2] = target: human Vitamin D Receptor (VDR), VDR (gene 7421) (UniProt P11473); experiment: ATG_VDR_TRANS: Attagene TRANS-FACTORIAL HepG2 Assay for human Vitamin D Receptor (VDR) (AID 2283022; active means hit-call score of the fitted dose curve at least 0.9, where 1 is the maximum)
# Procedure, shortened: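 HepG2 cells were transiently transfected with multiple GAL4-UAS reporter units, so signal reflects exogenous chimeric receptor-Gal4 activity. After 24 h compound exposure, reporter mRNA was measured by RT-PCR, fluorescent labelling and capillary electrophoresis, fitted for gain of signal versus DMSO.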
# [3] = read-out: E-selectin (Homo sapiens) (UniProt P16581); experiment: BSK_3C_Eselectin: BioMAP Diversity Plus: 3C Assay for Eselectin Biomarker Activity (AID 2283015); settings: primary human endothelial cells (HUVEC); actives raise or lower the signal;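 on outcome: cell surface E-selectin protein quantified by ELISA 24 h after dosing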
# Procedure, shortened: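 Primary human umbilical vein endothelial cells (3C system) were dosed with chemical and cell-surface E-selectin measured by ELISA 24 h later. Bidirectional curve fitting used DMSO as negative control and baseline.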
# [4] = read-out: Interleukin-1 alpha (IL1a), IL1A (gene 3552); experiment: BSK_BE3C_IL1a: BioMAP Diversity Plus: BE3C Assay for Interleukin-1 alpha (IL1a) Biomarker Activity (AID 2283016); settings: primary human bronchial epithelial cells; actives raise or lower the signal
# Procedure, shortened: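 Signal from IL-1a ELISA, taken 24 h after chemical dosing of human bronchial epithelial cells, is compared with DMSO as baseline using bidirectional curve fitting.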
# [5] = read-out: Monocyte Chemoattractant Protein-1 (MCP1), CCL2 (gene 6347); experiment: BSK_3C_MCP1: BioMAP Diversity Plus: 3C Assay for Monocyte Chemoattractant Protein-1 (MCP1) Biomarker Activity (AID 2283017); settings: primary human endothelial cells (HUVEC); actives raise or lower the signal
# Procedure, shortened: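 Primary human umbilical vein endothelial cells (3C system) were exposed to test chemical for 24 h, after which MCP-1 was quantified by ELISA. Activity was fitted bidirectionally against DMSO as negative control and baseline.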
# [6] = read-out: Monocyte Chemoattractant Protein-1 (MCP1), CCL2 (gene 6347); experiment: BSK_4H_MCP1: BioMAP Diversity Plus: 4H Assay for Monocyte Chemoattractant Protein-1 (MCP1) Biomarker Activity (AID 2283018); settings: primary human endothelial cells (HUVEC); actives raise or lower the signal
# Procedure, shortened: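 Endothelial cells from umbilical vein were treated with test chemical, then after 24 h MCP-1 levels were quantified by ELISA; endpoint values came from bidirectional fitting with DMSO as baseline of activity.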
# [7] = read-out: Human Leukocyte Antigen - DR isotype (HLADR), HLA-DRA (gene 3122); experiment: BSK_3C_HLADR: BioMAP Diversity Plus: 3C Assay for Human Leukocyte Antigen - DR isotype (HLADR) Biomarker Activity (AID 2283019); settings: primary human endothelial cells (HUVEC); actives raise or lower the signal;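 on outcome: ELISA of cell-surface HLA-DR on HUVEC 24 h after dosing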
# Procedure, shortened: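 Primary human umbilical vein endothelial cells (3C system) were dosed with compound and cell-surface HLA-DR was quantified by ELISA at 24 h. Activity was fitted bidirectionally against DMSO as negative control and baseline.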
# [8] = read-out: Interleukin-8 (IL8), CXCL8 (gene 3576); experiment: BSK_3C_IL8: BioMAP Diversity Plus: 3C Assay for Interleukin-8 (IL8) Biomarker Activity (AID 2283020); settings: primary human endothelial cells (HUVEC); actives raise or lower the signal
# Procedure, shortened: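 Endothelial primary cells of human umbilical vein origin are dosed with chemical; after 24 h the IL-8 biomarker is measured by ELISA, and concentration–response is fitted in both directions versus DMSO.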
# [9] = read-out: Monokine induced gamma interferon (MIG), CXCL9 (gene 4283); experiment: BSK_3C_MIG: BioMAP Diversity Plus: 3C Assay for Monokine induced gamma interferon (MIG) Biomarker Activity (AID 2283021); settings: primary human endothelial cells (HUVEC); actives raise or lower the signal;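 on AC50: MIG protein level measured by immunoassay in the treated endothelial cultures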
# Procedure, shortened: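 Endothelial primary cells (human umbilical vein) are dosed with test chemical in the 3C system. MIG levels are measured by ELISA at 24 h and fitted in both directions relative to DMSO.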
# [10] = BSK_3C_SRB: Viability Assessment in the BioMAP Diversity Plus: 3C Assay (AID 2283023); settings: primary human endothelial cells (HUVEC);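 further: fitted both ways against DMSO so a hit may be signal rise or drop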
# Procedure, shortened: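 Primary human umbilical vein endothelial cells in the 3C system were read 24 h after compound dosing. Total protein was stained with 0.1% sulforhodamine B after 10% TCA fixation and read at 560 nm, with bidirectional fitting against DMSO as baseline.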
# [11] = read-out: Matrix Metallopeptidase 1 (MMP1), MMP1 (gene 4312); experiment: BSK_BE3C_MMP1: BioMAP Diversity Plus: BE3C Assay for Matrix Metallopeptidase 1 (MMP1) Biomarker Activity (AID 2283024); settings: primary human bronchial epithelial cells; actives raise or lower the signal
# Procedure, shortened: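 MMP1 signal, measured by ELISA after a 24 h chemical exposure of human primary bronchial epithelial cells, is analysed with bidirectional fitting using DMSO as negative control.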
# [12] = BSK_3C_Vis: BioMAP Diversity Plus: 3C Assay for Morphology Visualization (AID 2283025); settings: primary human endothelial cells (HUVEC);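 further: fitted both ways so gain or loss versus DMSO counts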
# Procedure, shortened: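 Morphology read by light microscopy serves as a background control for the multiplexed 3C assay in human umbilical vein endothelial cells, taken 24 h after dosing, with DMSO as the negative control and bidirectional curve fitting.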
# [13] = read-out: Pselectin, SELP (gene 6403); experiment: BSK_4H_Pselectin: BioMAP Diversity Plus: 4H Assay for Pselectin Biomarker Activity (AID 2283026); settings: primary human endothelial cells (HUVEC); actives raise or lower the signal
# Procedure, shortened: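 Endothelial primary cells (human umbilical vein) are dosed, incubated 24 h, and assayed for surface P-selectin by ELISA; responses in either direction are fitted relative to the DMSO negative control.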
# [14] = BSK_4H_SRB: Viability Assessment in the BioMAP Diversity Plus: 4H Assay (AID 2283027); settings: primary human endothelial cells (HUVEC);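 further: cells exposed to compound for 24 h before staining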;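 on AC50: curves fitted both ways versus DMSO so AC50 may be loss or gain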
# Procedure, shortened: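 Cytotoxicity readout: sulforhodamine B (0.1%) staining of total protein after 10% TCA fixation, measured at 560 nm in human umbilical vein endothelium at 24 h. DMSO set the baseline; fitting was bidirectional.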
# [15] = BSK_BE3C_SRB: Viability Assessment in the BioMAP Diversity Plus: BE3C Assay (AID 2283028); settings: primary human bronchial epithelial cells;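 on AC50: fitted both ways so AC50 may mark signal gain or loss versus DMSO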
# Procedure, shortened: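 Human primary bronchial epithelial cells were exposed to test chemicals for 24 h. Total protein in parallel cultures was then measured by staining with 0.1% sulforhodamine B after 10% TCA fixation, with absorbance read at 560 nm. Activity was fitted bidirectionally against DMSO.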
# [16] = read-out: Thrombomodulin, THBD (gene 7056); experiment: BSK_3C_Thrombomodulin: BioMAP Diversity Plus: 3C Assay for Thrombomodulin Biomarker Activity (AID 2283029); settings: primary human endothelial cells (HUVEC); actives raise or lower the signal
# Procedure, shortened: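 Endothelial cells from umbilical vein are dosed with test chemical and incubated 24 h. Thrombomodulin is then quantified by ELISA, with DMSO serving as negative control and activity baseline.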
# [17] = read-out: Urokinase-type plasminogen activator receptor (uPAR), PLAUR (gene 5329); experiment: BSK_4H_uPAR: BioMAP Diversity Plus: 4H Assay for Urokinase-type plasminogen activator receptor (uPAR) Biomarker Activity (AID 2283030); settings: primary human endothelial cells (HUVEC); actives raise or lower the signal
# Procedure, shortened: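 Primary human umbilical vein endothelial cells were exposed to chemical for 24 h before cell-surface uPAR was quantified by ELISA. Activity was fitted bidirectionally against the DMSO negative control baseline.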
# [18] = read-out: Vascular endothelial growth factor receptor 2 (Homo sapiens) (UniProt P35968); experiment: BSK_4H_VEGFRII: BioMAP Diversity Plus: 4H Assay for Vascular endothelial growth factor receptor 2 (VEGFR2) Biomarker Activity (AID 2283031); settings: primary human endothelial cells (HUVEC); actives raise or lower the signal;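 on AC50: cell-surface VEGFR2 protein level quantified by ELISA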
# Procedure, shortened: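 Primary human umbilical vein endothelial cells in the BioMAP 4H system were dosed with test chemical, and 24 h later VEGFRII was measured by ELISA. Activity was fitted bidirectionally against DMSO as negative control and baseline.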
# [19] = target: human Retinoid X Receptor beta (RXRb), RXRB (gene 6257) (UniProt P28702); experiment: ATG_RXRb_TRANS: Attagene TRANS-FACTORIAL HepG2 Assay for human Retinoid X Receptor beta (RXRb) (AID 2283013; active means hit-call score of the fitted dose curve at least 0.9, where 1 is the maximum)
# Procedure, shortened: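 Chimeric receptor-Gal4 activity was assessed in transiently transfected human HepG2 cells after 24 h exposure. Transcripts from GAL4-UAS reporters were quantified by fluorescent RT-PCR and capillary electrophoresis, with DMSO as negative control and baseline.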
# human Vitamin D Receptor (VDR), VDR (gene 7421), sequence (P11473 whole entry, looked up, the tested form may be a part): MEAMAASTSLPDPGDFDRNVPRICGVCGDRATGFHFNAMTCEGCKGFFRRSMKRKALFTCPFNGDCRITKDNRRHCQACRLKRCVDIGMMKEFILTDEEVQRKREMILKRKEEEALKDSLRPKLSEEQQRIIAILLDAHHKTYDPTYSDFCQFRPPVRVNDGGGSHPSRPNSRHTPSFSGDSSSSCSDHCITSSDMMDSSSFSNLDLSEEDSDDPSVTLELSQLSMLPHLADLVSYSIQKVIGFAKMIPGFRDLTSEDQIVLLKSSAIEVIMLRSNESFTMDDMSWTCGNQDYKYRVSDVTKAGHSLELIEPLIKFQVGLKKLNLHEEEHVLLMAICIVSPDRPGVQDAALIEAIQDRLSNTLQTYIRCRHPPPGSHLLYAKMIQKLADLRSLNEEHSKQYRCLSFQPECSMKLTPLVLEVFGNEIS
# human Thyroid Receptor alpha (THRa1), THRA (gene 7067), sequence (P10827 whole entry, looked up, the tested form may be a part): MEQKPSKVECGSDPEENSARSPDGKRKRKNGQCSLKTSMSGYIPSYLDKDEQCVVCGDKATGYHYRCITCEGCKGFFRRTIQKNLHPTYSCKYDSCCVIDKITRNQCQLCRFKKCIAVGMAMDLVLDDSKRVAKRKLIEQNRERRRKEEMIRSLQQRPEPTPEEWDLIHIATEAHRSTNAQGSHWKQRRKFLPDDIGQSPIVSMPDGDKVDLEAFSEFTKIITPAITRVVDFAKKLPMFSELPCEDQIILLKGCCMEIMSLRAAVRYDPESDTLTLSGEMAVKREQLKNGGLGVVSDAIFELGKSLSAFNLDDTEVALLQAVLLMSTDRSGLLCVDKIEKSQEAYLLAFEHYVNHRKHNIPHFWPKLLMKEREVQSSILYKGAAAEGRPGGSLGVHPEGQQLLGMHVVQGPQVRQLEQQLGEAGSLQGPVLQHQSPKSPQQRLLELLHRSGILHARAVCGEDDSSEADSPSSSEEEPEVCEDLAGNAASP
# E-selectin (Homo sapiens), sequence (P16581 whole entry, looked up): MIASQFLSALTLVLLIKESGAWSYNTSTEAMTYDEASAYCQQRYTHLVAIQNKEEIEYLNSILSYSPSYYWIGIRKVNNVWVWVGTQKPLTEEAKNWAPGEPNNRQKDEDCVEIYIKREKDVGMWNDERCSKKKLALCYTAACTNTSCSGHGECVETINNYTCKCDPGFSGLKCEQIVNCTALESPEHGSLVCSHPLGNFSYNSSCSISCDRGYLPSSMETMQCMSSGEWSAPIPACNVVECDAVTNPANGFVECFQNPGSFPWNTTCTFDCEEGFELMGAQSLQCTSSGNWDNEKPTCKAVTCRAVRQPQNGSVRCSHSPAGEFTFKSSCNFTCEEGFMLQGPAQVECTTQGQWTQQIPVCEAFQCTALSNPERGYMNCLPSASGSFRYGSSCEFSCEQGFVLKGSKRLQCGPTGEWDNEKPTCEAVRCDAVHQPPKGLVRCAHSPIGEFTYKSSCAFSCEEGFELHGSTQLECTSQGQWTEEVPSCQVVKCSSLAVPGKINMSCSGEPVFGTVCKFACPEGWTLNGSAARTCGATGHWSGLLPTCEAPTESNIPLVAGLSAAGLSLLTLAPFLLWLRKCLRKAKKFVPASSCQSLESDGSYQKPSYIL
# human Retinoid X Receptor beta (RXRb), RXRB (gene 6257), sequence (P28702 whole entry, looked up, the tested form may be a part): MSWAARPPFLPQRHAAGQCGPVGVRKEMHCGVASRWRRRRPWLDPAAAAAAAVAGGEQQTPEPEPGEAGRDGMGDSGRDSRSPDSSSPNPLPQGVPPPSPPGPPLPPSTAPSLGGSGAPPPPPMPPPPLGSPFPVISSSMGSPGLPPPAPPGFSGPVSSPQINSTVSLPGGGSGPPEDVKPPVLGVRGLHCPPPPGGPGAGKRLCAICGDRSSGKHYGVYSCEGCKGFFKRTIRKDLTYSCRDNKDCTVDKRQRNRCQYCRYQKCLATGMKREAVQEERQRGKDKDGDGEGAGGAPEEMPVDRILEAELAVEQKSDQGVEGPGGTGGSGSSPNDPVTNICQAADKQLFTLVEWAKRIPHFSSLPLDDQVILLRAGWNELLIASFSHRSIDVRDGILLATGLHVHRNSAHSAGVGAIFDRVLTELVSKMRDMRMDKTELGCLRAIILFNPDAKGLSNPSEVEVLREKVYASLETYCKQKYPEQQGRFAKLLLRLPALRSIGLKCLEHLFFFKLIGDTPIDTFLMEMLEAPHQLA
structure (smiles),measurement,setting,value
C=C(C)[C@@H]1CC=C(C=O)CC1,outcome,[1],inactive
same,outcome,[2],inactive
CNC(=O)CSP(=O)(OC)OC,outcome,[1],inactive
Brc1ccc(Br)cc1,outcome,[1],inactive
COC(=O)Nc1cccc(OC(=O)Nc2cccc(C)c2)c1,outcome,[1],inactive
CC(C)N(C(=O)CCl)c1ccccc1,outcome,[1],inactive
same,AC50,[3],20 µM (active)
same,AC50,[4],35.1 µM (active)
same,AC50,[5],20 µM (active)
same,AC50,[6],20 µM (active)
same,AC50,[7],7.36 µM (active)
same,outcome,[8],inactive
same,AC50,[9],33.3 µM (active)
same,outcome,[2],inactive
same,AC50,[10],20 µM (active)
same,outcome,[11],inactive
same,AC50,[12],14.5 µM (active)
same,AC50,[13],16.8 µM (active)
same,AC50,[14],24.5 µM (active)
same,AC50,[15],29.9 µM (active)
same,outcome,[16],inactive
same,AC50,[17],35.1 µM (active)
same,outcome,[18],inactive
CCOP(=O)(OCC)OC(=CCl)c1ccc(Cl)cc1Cl,AC50,[3],29.2 µM (active)
same,outcome,[4],inactive
same,AC50,[5],35.4 µM (active)
same,AC50,[6],20 µM (active)
same,AC50,[7],32.7 µM (active)
same,AC50,[8],3.97 µM (active)
same,outcome,[9],inactive
same,AC50,[10],29 µM (active)
same,outcome,[11],inactive
same,AC50,[12],37.4 µM (active)
same,AC50,[13],35.3 µM (active)
same,AC50,[14],29.3 µM (active)
same,outcome,[15],inactive
same,outcome,[16],inactive
same,AC50,[17],30.8 µM (active)
same,AC50,[18],28.7 µM (active)
COc1ccc(N)cc1,outcome,[1],inactive
CCCCOC(=O)COC(=O)c1ccccc1C(=O)OCCCC,outcome,[1],inactive
same,outcome,[3],inactive
same,outcome,[4],inactive
same,outcome,[5],inactive
same,outcome,[6],inactive
same,outcome,[7],inactive
same,outcome,[8],inactive
same,outcome,[9],inactive
same,outcome,[10],inactive
same,outcome,[11],inactive
same,outcome,[13],inactive
same,outcome,[14],inactive
same,outcome,[15],inactive
same,outcome,[16],inactive
same,outcome,[17],inactive
same,outcome,[18],inactive
CCCCS(=O)(=O)Cl,outcome,[2],inactive
C=CCOC(N)=O,outcome,[1],inactive
same,outcome,[2],inactive
ClCCN1CCOCC1,outcome,[19],inactive
same,outcome,[2],inactive
CCOc1ccc(N)cc1,outcome,[1],inactive
CC(C)[N+](=O)[O-],outcome,[1],inactive
CCCCCCCCCCCCc1cccc(S(=O)(=O)O)c1,AC50,[19],30 µM (active)
same,outcome,[3],inactive
same,AC50,[4],27.2 µM (active)
same,outcome,[5],inactive
same,outcome,[6],inactive
same,outcome,[7],inactive
same,outcome,[8],inactive
same,outcome,[9],inactive
same,outcome,[10],inactive
same,AC50,[11],28.8 µM (active)
same,outcome,[12],inactive
same,outcome,[13],inactive
same,outcome,[14],inactive
same,AC50,[15],26.9 µM (active)
same,outcome,[16],inactive
same,outcome,[17],inactive
same,outcome,[18],inactive
O=C(CCl)Nc1ccccc1,outcome,[1],inactive
CC(c1ccccc1)(c1ccc(O)cc1)c1ccc(O)cc1,outcome,[2],inactive
